Experiments:
[1] = target: T1, Aspartate--tRNA(Asp/Asn) ligase (Mycobacterium tuberculosis (strain ATCC 25618 / H37Rv)) (UniProt P9WFW3); test: Assay for Asp RNA synthetase-1 from Mycobacterium tuberculosis; assay type: functional; set-up: scale not given: direction of the effect not stated beside the values; conditions: 30 µM; note: in the data most compounds retested in dose-response had high values
T1 sequence (whole entry): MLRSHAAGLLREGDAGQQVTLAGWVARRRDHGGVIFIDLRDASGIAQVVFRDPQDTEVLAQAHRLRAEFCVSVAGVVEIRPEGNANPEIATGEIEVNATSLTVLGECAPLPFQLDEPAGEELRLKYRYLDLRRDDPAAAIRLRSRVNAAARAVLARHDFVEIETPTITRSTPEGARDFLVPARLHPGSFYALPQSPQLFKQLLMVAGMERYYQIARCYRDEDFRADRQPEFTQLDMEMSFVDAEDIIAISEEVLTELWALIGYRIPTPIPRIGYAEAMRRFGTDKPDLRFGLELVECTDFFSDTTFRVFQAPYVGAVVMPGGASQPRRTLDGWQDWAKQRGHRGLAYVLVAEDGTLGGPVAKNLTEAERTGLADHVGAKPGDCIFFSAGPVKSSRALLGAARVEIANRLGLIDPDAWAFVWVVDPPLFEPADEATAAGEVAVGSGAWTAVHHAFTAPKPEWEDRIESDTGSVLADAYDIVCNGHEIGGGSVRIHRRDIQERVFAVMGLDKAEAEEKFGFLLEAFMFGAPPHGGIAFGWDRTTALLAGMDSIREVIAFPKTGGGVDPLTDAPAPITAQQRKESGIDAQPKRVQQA

[2] = target: Shiga toxin 2 (Escherichia coli O157:H7) (UniProt P09385+P09386); test: E. coli 0.157:H7 Shiga Toxin SOP - stx2 screening assay; assay type: functional; set-up: scale not given: direction of the effect not stated beside the values; conditions: 30 µM

| Compound | Percent Effect [1] | Percent Effect [2] |
| --- | --- | --- |
| O=C(NCCCn1cncn1)NCC(c1ccccc1)N1CCCC1 (configuration not stated) | 0.0576% | -13% |
| c1ncn(CC2CCCN2Cc2cn3ccsc3n2)n1 (configuration not stated) | -3.37% | -3.31% |
| O=C(NCCn1ccnc1)c1ccn(-c2cccc(F)c2)n1 | 5.59% | 0.0864% |
| CN1CCN(CC2CC2)C(=O)c2cnc(N3CCCCC3)nc21 | 3.69% | -8.64% |
| Cn1ccnc1CNC(=O)N1CCCC(Cc2nccn2C)C1 (configuration not stated) | 0.605% | -13.5% |
| CN(CCC(F)(F)F)C(=O)[C@H]1CSCN1C(=O)OC(C)(C)C | -5.95% | -17.7% |
| O=C(C1CCC1)N1CCn2c(COc3ncccn3)nnc2C1 | -0.503% | -1.29% |
| COc1ccc(C2CC(=O)Nc3c2nc2n3CCCC2)cc1OC (configuration not stated) | 0.342% | 0.28% |
| NC(=O)CN1CCCN(C(=O)c2ccn(-c3cccc(F)c3)n2)CC1 | 5.51% | -6.78% |
| CCn1c(C(=O)N2CCN(C(=O)COC)CC2)cc2ccccc21 | -7.07% | -41.5% |
| O=C(CCOCc1ccccc1)N1CCCC1c1noc(C2CC2)n1 (configuration not stated) | 14.9% | 22.2% |
| Cc1cnn(CC2CCCN2Cc2nccn2C)c1 (configuration not stated) | 5.22% | 7.58% |
| Cc1occc1C(=O)N1CCC2(CCC(C(=O)NCC3CC3)O2)CC1 (configuration not stated) | -0.182% | -6.83% |
| COc1c(CNC2CCN(c3ncccn3)CC2)c(C(C)C)nn1C | -2.81% | 30.1% |
| CN1CCOC(CNCc2coc(-c3cccs3)n2)C1 (configuration not stated) | 3.28% | -17.6% |
| Fc1ccc(CN2CCCC2c2cncc(-n3ccnc3)n2)cc1 (configuration not stated) | 3.75% | 24.5% |
| CC(=O)NCCC1CCCCN1S(=O)(=O)c1cccc(C#N)c1 (configuration not stated) | -1.28% | -30% |
| Cc1cc(N2CCN(Cc3nccn3C)CC2)cc(C)n1 | 2.09% | -75.9% |
| CC(C)c1n[nH]c(C(=O)Nc2ccnn2C(C)C)c1Br | -9.11% | -15.3% |
| COC[C@@]12CC[C@@H](N3CCOCC3)C[C@H]1CCN(c1ncccn1)C2 | -4.45% | 17.6% |
| O=C(CSc1ccccn1)N1C[C@H]2CC[C@@H]1CN(Cc1cscn1)C2 | -1.93% | -6.72% |
| Cn1nccc1C1CCN(CC(O)c2cccc(F)c2)CC1 (configuration not stated) | -1.6% | -15.8% |
| CCCNC(=O)Cn1cc(-c2ccccc2)cn1 | -2.52% | -0.0685% |
| Cc1nnc(C(C)NCC2(c3c(F)cccc3F)CCCC2)o1 (configuration not stated) | -1.77% | 9.79% |
| CN(CC(=O)N1CCCC1Cn1cccn1)c1cnccn1 (configuration not stated) | -1.26% | -0.699% |
| c1ccc(-c2nnc(CNCCn3cccn3)o2)cc1 | -5.08% | 0.764% |

| Compound | Percent Effect [1] | Percent Effect [2] |
| --- | --- | --- |
| COc1ccc(CN2C[C@@H](N(C)Cc3ccco3)[C@H]3OCCC[C@H]32)cc1 | 0.632% | 4.78% |
| Cc1ccc(S(=O)(=O)NC2CNC(=O)C2)cc1C (configuration not stated) | -1.98% | 9.86% |
| COCC1c2c(cnn2CC2CC2)CCN1Cc1nccs1 (configuration not stated) | 0.524% | -52.1% |
| CN(C)[C@@H]1CN(Cc2ccco2)C[C@@H]2CCCO[C@@H]21 | -2% | 6.7% |
| COc1ccc(OCc2sc(C3(O)CCCNCC3)nc2C)cc1 (configuration not stated) | 5.08% | 7.21% |
| CN1CC(c2ccccc2)CC12CCN(C(=O)c1cncc(Cl)c1)CC2 (configuration not stated) | 0.408% | 12.5% |
| COC(=O)c1cccn1C1CCN(C(=O)c2cc(C)ccc2O)CC1 | 3.4% | 21.2% |
| O=C(c1ccc(F)c(F)c1)N1CCCC(Nc2ccc(F)cc2)C1 (configuration not stated) | 0.212% | 11.2% |
| Cc1nn(C)cc1CN(C)Cc1cc2c(cc1OC(F)F)OCO2 | 3.57% | -11.3% |
| CCS(=O)(=O)N(C)c1ccc(C(=O)N2CCCC(C)C2)cc1 (configuration not stated) | -3.31% | -3.21% |
| CN(Cc1ccsc1)C(=O)Nc1ccc(S(=O)(=O)N(C)C)cc1 | 0.428% | -3.75% |
| CC(C)c1nc(C2CCCN2CC(=O)Nc2nncs2)no1 (configuration not stated) | -6.57% | 9.9% |
| O=C1N(c2cccc(Cl)c2)Cc2nc(=O)n(Cc3cccc(F)c3)n21 | 6.56% | -11.3% |
| CSC(C)C(=O)N1CCCN(Cc2cscn2)CC1 (configuration not stated) | -6.57% | 25.4% |
| O=C(Cn1cccnc1=O)NC(Cc1cccs1)c1ccccn1 (configuration not stated) | -0.372% | -0.987% |
| CC1CCN(CCNC(=O)c2ccccc2N2CCOCC2)CC1 | 2.6% | -16.9% |
| Cn1cc(N2CC3(CCN(Cc4cccs4)CC3)OCC2=O)cn1 | -0.729% | -20.1% |
| O=C1NCC2(CCCN(CCc3ccccc3)C2)Oc2ccccc21 (configuration not stated) | -2.1% | -68.8% |
| c1cnnc(N2CCCC2CNCc2cc[nH]n2)c1 (configuration not stated) | -3.63% | -20% |
| COc1c(CNCc2ccnc(N3CCCC3)c2)c(C)nn1C | 2.34% | -55.3% |
| CCC(C)c1noc(C2CCN(C(=O)c3cccs3)CC2)n1 (configuration not stated) | 4.84% | -48% |
| O=C(c1ccc[nH]1)N1CCc2c(COCC3CC3)cncc2C1 | -0.626% | 1.55% |
| Cc1nc[nH]c1-c1nc2cc(S(=O)(=O)N3CCCC3)ccc2n1C | 1.21% | 0.151% |
| CS(=O)(=O)NC1CCCN(C(=O)NCc2cccnc2)C1 (configuration not stated) | -0.548% | 26.7% |
| COc1ccc(F)cc1C(=O)N(C)Cc1cc(C)on1 | -3.3% | -29.3% |
